Data published in PubChem BioAssay (NCI).
“And” between values parts separate entries of the source, which are not always exact repeats. Identical values can stand only once. This is part of a sample that, as a whole, favours compounds with a hit. Of some 79,000 tested, about 15% had one in any assay. The source made the active and inactive calls. Cut-off read from the data, not from the text of the source: active = growth inhibition above about 70%; inactive = the rest.

assay: NCI Yeast Anticancer Drug Screen. Data for the mec2-1 strain (AID 157); conditions: S. cerevisiae mec2-1 strain, at 50.0 µM, hits give high values
In short: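 Mutant yeast (mec2-1) grown with compound; growth inhibition relative to vehicle control reported.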

Compound	growth inhibition
O=[N+]([O-])CCCCl	-3.05% (inactive)
CCCC(C)c1ccc(SOO)cc1.[Fe] (stereo not given)	4.05% (inactive)
CC1(C)N=C(N)N=C(N)N1c1ccc(CCc2ccc(Cl)c(S(=O)(=O)F)c2)c(Cl)c1	99.5% (active)
CCN(CC)C(=S)SC1C(=O)NC(=O)NC1=O	-15.4% (inactive)
C=C(C)[C@H]1CN[C@H](C(=O)O)[C@H]1CC(=O)O	-5% (inactive)
CC(C)=CC(=O)N(C)C1C2CN3CCC(O2)C13 (stereo not given)	14.6% (inactive)
Nc1ccc([N+](=O)[O-])cc1[N+](=O)[O-]	5.4% (inactive)
CC1C(C(=O)c2ccc(-c3ccccc3)cc2)N1C(C)(C)C (stereo not given)	10.2% (inactive)
[Se]c1nc(N2CCOCC2)ncc1-c1ccccc1	0.5% (inactive)
CCCCCCC[CH2][Sn][CH2]CCCCCCC.Nc1ncnc2c1ncn2C1OC(CO)C2[OH+][OH+]C21 (stereo not given)	5.45% (inactive)
CO/N=C1\CC(C)N2C(=O)C(C(C)C)NC(=O)C(NC(=O)c3c4nc5c(C(=O)NC6C(=O)NC(C(C)C)C(=O)N7C(C)CC(O)C7C(=O)N(C)CC(=O)N(C)C(C(C)C)C(=O)OC6C)ccc(C)c5oc-4c(C)c(=O)c3N)C(CO)OC(=O)C(C)N(C)C(=O)CN(C)C(=O)C12 (stereo not given)	-18.8% (inactive)
O=P(Oc1ccccc1)(Oc1ccccc1)N(CCCl)CCCl	9.55% (inactive)
O=C(O)C1C2C=Cc3ccccc3C21 (stereo not given)	2.9% (inactive)
CC(NC1=NCCO1)c1ccco1 (stereo not given)	9.15% (inactive)
CCOP(=O)(CSCCC1(C)NC(=O)NC1=O)OCC (stereo not given)	-9.7% (inactive)
CC(COC(=O)NCc1ccccc1)OC(N)=O (stereo not given)	-14.8% (inactive)
CC(C)(C)C1=C(Br)C(F)(C(C)(C)C)OP1(=O)c1ccccc1 (stereo not given)	92.3% (active)
O=P(Nc1ccc(Cl)cc1)(Oc1ccccc1)N(CCCl)CCCl (stereo not given)	-1.55% (inactive)
COc1ccc2c(c1OC)CC(N)C2O (stereo not given)	3.55% (inactive)
CN1CCc2ccc(O)cc2C1	5.6% (inactive)

Compound	growth inhibition
O=C(Cc1ccccc1)OC1CCCC1	-4.6% (inactive)
O=C1NC2(CCCCC2)C(=O)N1CCCCCN(CCCl)CCCl	18.4% (inactive)
Nc1cc(S(=O)(=O)F)ccc1Cl	6.1% (inactive)
CCC(CO)N=Cc1ccccc1O.CCC(CO)N=Cc1ccccc1O.[Ni] (stereo not given)	1.3% (inactive)
CS(=O)(=O)OC1C2CC(C1OS(C)(=O)=O)C(c1ccccc1)C2C(=O)O (stereo not given)	21% (inactive)
CC(C)(C)C1=C(Br)C(OC(=O)C(F)(F)F)(C(C)(C)C)OP1(=O)c1ccccc1 (stereo not given)	12.2% (inactive)
O=C(Cl)c1cc([N+](=O)[O-])cc([N+](=O)[O-])c1	26.1% (inactive)
COc1ccc(CCN(C)Cc2cccc(OC)c2OC)cc1OC	-5.85% (inactive)
O=C1C2CCN(CC2)C1Cc1ccccc1 (stereo not given)	1.95% (inactive) and 2.95% (inactive)
C#CC1(O)CCC(C(C)(C)C)CC1 (stereo not given)	6.6% (inactive) and 25.3% (inactive) and -12.8% (inactive)
CC(C)OC(=S)S.[Cu+2]	-6.7% (inactive)
NC(N)=NCCCCCCCCCCN=C(N)N	-20.2% (inactive)
OC(c1ccccc1)C(NC1CCCCC1)c1ccccc1 (stereo not given)	-18.6% (inactive)
C1CC[N-]CC1.CC(=N\O)/C(C)=N/O.CC(=N\O)/C(C)=N/O.C[C-]=O.[Co+2]	18.4% (inactive)
O=[As](O)(O)c1cc(N=Nc2ccc(-c3ccc(N=Nc4cc([As](=O)(O)O)c(O)cc4O)cc3)cc2)c(O)cc1O	44% (inactive)
O=C(CF)NCCCl	-8.8% (inactive)
O=CC=O	17.6% (inactive)
Nc1ccc([N+](=O)[O-])cc1Cl	-7.3% (inactive)
CN1CCN(C(=O)Cc2c[nH]c3ccccc23)CC1	11.8% (inactive)
CS(=O)(=O)CS(=O)(=O)OCCF	-12.4% (inactive)
